# Experiments:
# Assay in all cases: DAPPL (digital affinity profiling via proximity ligation, sequencing); 10 mM Tris-HCl pH 7.5, 50 mM NaCl, 1 mM DTT, 4% glycerol, room temperature, 30 min; GST-TFs on glutathione beads, 16-mer random dsDNA library, 0.1% formaldehyde crosslink after washing; high values mean tight binding
# [1] = biological target: T1, FEV (Homo sapiens, UniProt Q99581 1-238); conditions: protein: recombinant; tags: N-terminal GST; dsDNA, one strand shown
# T1 sequence: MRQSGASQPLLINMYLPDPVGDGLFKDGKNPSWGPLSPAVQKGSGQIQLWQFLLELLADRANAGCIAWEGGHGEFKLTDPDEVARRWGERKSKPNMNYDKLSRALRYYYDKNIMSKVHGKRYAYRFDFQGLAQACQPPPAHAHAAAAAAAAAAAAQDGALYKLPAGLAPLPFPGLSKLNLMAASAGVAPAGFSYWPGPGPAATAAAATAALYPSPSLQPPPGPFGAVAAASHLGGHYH
# Outline: (§1)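 Pools of DNA-barcoded human transcription factors, expressed in yeast as GST fusions on glutathione beads and combined with a tag-only sample, were incubated with 200 nmole of a 16-mer random double-stranded DNA library. Incubation took 30 min at room temperature in Tris/NaCl/DTT/glycerol buffer and was followed by washing, 0.1% formaldehyde crosslinking, proximity ligation (BsaI/T4 ligase, 1 h, 37 °C), PCR amplification and sequencing on an Illumina NextSeq500. Binding signal is the ratio of a hexamer's read frequency for a factor to its frequency for the tag-only sample.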
# [2] = biological target: ETV5 (Homo sapiens, UniProt P41161 1-510); conditions: protein: recombinant; tags: N-terminal GST; dsDNA, one strand shown
# Outline: as §1
# [3] = biological target: HSF1 (Homo sapiens, UniProt Q00613 1-529); conditions: protein: recombinant; tags: N-terminal GST; chain copies: 3; dsDNA, one strand shown
# Outline: as §1
# [4] = biological target: T2, SPIC (Homo sapiens, UniProt Q8N5J4 1-248); conditions: protein: recombinant; tags: N-terminal GST; dsDNA, one strand shown
# T2 sequence: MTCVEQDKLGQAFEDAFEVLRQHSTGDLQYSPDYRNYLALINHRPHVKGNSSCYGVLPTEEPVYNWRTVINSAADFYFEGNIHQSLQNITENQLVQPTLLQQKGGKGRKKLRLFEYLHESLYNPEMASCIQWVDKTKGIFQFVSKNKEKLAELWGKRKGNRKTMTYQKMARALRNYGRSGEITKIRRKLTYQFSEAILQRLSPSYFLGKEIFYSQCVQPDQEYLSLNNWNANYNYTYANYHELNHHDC
# Outline: as §1
# [5] = biological target: ELF4 (Homo sapiens, UniProt Q99607 1-663); conditions: protein: recombinant; tags: N-terminal GST; dsDNA, one strand shown
# Outline: as §1
# [6] = biological target: T3, ELK4 (Homo sapiens, UniProt P28324-2 1-405); conditions: protein: recombinant; tags: N-terminal GST; dsDNA, one strand shown
# T3 sequence: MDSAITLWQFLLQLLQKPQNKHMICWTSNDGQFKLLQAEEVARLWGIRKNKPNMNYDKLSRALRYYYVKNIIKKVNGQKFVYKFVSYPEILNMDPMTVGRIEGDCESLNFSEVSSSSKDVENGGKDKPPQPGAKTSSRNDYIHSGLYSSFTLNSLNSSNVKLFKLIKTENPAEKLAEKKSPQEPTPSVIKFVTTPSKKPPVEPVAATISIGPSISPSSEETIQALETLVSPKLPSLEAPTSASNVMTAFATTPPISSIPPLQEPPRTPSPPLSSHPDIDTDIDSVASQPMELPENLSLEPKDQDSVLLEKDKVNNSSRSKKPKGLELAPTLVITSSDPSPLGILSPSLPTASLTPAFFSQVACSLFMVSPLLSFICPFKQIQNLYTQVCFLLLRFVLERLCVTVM
# Outline: as §1
# [7] = biological target: T4, ETV2 (Homo sapiens, UniProt O00321 1-342); conditions: protein: recombinant; tags: N-terminal GST; dsDNA, one strand shown
# T4 sequence: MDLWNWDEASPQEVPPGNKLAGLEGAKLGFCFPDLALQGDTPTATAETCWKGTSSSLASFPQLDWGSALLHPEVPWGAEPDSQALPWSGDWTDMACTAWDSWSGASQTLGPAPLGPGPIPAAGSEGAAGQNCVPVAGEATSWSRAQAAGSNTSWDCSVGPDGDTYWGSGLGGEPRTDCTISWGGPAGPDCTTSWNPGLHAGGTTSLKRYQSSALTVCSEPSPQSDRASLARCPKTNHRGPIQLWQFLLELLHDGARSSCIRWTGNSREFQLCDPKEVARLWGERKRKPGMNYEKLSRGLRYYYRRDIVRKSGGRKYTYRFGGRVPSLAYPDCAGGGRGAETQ
# Outline: as §1
# [8] = biological target: T5, ELF3 (Homo sapiens, UniProt P78545 1-371); conditions: protein: recombinant; tags: N-terminal GST; dsDNA, one strand shown
# T5 sequence: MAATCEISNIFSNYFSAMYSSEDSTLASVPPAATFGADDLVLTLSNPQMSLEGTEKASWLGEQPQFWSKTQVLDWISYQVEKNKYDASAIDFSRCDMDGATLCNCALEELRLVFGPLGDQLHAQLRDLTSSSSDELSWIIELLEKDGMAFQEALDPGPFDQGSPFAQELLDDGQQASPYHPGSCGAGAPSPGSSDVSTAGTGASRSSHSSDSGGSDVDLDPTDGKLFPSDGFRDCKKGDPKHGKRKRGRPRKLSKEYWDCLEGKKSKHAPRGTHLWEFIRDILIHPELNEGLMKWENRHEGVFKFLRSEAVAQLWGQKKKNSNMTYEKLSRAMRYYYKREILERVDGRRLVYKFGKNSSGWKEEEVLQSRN
# Outline: as §1
# [9] = biological target: CRX (Homo sapiens, UniProt O43186 1-299); conditions: protein: recombinant; tags: N-terminal GST; dsDNA, one strand shown
# Outline: as §1
# [10] = biological target: ETV1 (Homo sapiens, UniProt P50549 1-477); conditions: protein: recombinant; tags: N-terminal GST; dsDNA, one strand shown
# Outline: as §1
# [11] = biological target: T6, ERF (Homo sapiens, UniProt P50548 1-548); conditions: protein: recombinant; tags: N-terminal GST; dsDNA, one strand shown
# T6 sequence: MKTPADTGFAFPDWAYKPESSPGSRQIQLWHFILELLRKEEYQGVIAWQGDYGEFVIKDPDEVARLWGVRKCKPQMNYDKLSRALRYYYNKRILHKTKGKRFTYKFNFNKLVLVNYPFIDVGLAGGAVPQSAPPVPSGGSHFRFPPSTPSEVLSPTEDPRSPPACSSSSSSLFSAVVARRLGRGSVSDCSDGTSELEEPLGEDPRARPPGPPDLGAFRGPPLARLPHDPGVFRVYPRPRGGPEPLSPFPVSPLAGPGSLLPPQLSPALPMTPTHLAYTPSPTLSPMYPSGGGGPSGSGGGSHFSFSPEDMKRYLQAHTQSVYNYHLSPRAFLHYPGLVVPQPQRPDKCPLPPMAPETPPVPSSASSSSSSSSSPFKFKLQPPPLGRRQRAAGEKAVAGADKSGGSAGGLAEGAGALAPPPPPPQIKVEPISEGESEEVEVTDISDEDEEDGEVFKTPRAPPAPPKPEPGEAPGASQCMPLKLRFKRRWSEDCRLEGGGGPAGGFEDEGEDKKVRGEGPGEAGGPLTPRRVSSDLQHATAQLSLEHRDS
# Outline: as §1
# [12] = biological target: T7, ETV3L (Homo sapiens, UniProt Q6ZN32 1-361); conditions: protein: recombinant; tags: N-terminal GST; dsDNA, one strand shown
# T7 sequence: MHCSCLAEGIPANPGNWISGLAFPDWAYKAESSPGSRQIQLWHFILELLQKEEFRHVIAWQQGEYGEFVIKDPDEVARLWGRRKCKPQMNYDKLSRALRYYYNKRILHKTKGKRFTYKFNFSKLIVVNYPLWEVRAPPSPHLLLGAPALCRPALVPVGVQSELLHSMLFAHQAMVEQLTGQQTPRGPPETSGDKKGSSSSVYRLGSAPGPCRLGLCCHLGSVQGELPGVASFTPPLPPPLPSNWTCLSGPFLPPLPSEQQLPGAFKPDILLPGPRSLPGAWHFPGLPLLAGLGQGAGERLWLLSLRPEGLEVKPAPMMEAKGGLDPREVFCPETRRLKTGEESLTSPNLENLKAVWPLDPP
# Outline: as §1
# [13] = biological target: T8, ETS2 (Homo sapiens, UniProt P15036 1-469); conditions: protein: recombinant; tags: N-terminal GST; dsDNA, one strand shown
# T8 sequence: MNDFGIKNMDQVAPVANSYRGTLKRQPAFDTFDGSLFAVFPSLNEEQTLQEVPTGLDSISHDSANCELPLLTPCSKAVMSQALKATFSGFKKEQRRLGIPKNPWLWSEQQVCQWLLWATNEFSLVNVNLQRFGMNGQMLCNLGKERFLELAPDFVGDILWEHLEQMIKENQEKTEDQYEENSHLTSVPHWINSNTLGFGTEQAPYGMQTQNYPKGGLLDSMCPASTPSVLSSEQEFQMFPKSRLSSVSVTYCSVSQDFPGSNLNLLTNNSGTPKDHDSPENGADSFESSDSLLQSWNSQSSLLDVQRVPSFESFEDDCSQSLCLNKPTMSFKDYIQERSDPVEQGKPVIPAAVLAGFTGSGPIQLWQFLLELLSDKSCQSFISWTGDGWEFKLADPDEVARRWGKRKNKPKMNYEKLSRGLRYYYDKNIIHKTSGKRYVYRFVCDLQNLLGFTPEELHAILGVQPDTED
# Outline: as §1
# [14] = biological target: T9, SPDEF (Homo sapiens, UniProt O95238 1-335); conditions: protein: recombinant; tags: N-terminal GST; dsDNA, one strand shown
# T9 sequence: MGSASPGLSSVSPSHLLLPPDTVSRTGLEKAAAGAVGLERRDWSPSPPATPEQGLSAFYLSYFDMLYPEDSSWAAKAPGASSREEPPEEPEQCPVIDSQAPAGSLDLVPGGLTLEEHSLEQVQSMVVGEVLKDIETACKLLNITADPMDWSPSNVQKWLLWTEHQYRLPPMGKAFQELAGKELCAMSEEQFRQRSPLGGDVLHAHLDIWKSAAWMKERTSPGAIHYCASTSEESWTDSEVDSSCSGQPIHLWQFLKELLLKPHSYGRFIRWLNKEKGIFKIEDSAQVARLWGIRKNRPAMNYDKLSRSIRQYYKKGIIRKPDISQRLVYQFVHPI
# Outline: as §1
# [15] = biological target: T10, ETV7 (Homo sapiens, UniProt Q9Y603 1-341); conditions: protein: recombinant; tags: N-terminal GST; dsDNA, one strand shown
# T10 sequence: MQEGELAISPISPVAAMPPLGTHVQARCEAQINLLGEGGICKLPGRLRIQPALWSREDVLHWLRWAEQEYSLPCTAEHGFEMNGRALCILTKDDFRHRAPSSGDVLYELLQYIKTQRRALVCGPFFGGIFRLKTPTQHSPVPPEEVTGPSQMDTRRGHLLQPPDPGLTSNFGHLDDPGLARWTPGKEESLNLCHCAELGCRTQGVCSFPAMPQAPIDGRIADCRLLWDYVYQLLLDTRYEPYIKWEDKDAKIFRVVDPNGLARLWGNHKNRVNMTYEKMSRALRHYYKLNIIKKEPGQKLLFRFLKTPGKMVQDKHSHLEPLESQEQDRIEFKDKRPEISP
# Outline: as §1
# [16] = biological target: T11, ELF5 (Homo sapiens, UniProt Q9UKW6-2 1-255); conditions: protein: recombinant; tags: N-terminal GST; dsDNA, one strand shown
# T11 sequence: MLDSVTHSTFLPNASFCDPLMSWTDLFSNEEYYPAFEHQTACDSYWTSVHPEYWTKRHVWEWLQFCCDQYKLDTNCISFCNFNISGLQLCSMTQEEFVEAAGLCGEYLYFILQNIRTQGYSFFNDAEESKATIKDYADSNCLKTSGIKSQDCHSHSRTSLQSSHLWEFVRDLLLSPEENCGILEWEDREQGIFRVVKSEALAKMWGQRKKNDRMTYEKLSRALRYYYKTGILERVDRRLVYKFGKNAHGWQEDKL
# Outline: as §1
# [17] = biological target: T12, ETV3 (Homo sapiens, UniProt P41162-2 1-143); conditions: protein: recombinant; tags: N-terminal GST; dsDNA, one strand shown
# T12 sequence: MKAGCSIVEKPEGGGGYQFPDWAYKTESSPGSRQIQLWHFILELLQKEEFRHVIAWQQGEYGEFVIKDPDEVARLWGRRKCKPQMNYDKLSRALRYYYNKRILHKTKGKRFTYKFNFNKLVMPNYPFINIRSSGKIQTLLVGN
# Outline: as §1
# [18] = biological target: ETV6 (Homo sapiens, UniProt P41212 1-452); conditions: protein: recombinant; tags: N-terminal GST; dsDNA, one strand shown
# Outline: as §1
# Chain of ETV6 (P41212 whole entry): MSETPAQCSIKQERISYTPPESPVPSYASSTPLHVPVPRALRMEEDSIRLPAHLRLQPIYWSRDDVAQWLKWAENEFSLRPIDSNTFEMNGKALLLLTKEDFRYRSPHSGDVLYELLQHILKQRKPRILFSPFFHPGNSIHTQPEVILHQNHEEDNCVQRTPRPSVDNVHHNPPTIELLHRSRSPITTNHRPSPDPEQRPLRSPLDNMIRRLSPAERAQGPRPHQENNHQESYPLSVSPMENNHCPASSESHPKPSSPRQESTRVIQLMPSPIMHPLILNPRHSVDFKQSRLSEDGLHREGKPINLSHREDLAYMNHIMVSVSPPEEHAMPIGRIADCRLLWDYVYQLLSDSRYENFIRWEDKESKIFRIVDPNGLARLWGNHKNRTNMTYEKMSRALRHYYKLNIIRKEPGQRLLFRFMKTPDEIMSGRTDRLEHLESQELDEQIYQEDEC
# Chain of CRX (O43186 whole entry): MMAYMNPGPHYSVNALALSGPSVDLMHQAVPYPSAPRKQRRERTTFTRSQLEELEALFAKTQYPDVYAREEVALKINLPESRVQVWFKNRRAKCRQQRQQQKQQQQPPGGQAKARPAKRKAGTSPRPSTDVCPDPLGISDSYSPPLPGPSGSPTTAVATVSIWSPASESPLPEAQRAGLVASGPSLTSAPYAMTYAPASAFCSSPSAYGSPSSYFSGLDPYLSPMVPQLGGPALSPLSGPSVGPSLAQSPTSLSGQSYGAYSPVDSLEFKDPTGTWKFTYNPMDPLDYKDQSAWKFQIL
# Chain of ETV5 (P41161 whole entry): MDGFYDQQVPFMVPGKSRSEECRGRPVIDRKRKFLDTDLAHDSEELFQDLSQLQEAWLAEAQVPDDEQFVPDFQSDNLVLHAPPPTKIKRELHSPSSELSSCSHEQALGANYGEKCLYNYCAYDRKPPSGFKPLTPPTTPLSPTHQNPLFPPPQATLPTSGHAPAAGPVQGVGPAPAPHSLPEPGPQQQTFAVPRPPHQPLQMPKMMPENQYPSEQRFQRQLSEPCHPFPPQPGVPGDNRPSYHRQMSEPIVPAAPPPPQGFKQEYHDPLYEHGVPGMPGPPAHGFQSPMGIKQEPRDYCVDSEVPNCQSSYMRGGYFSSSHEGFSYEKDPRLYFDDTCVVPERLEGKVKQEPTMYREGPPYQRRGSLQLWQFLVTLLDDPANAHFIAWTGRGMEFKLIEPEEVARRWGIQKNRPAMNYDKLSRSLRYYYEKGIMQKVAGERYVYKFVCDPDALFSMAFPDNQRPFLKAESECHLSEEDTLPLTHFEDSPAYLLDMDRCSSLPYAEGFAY
# Chain of ELF4 (Q99607 whole entry): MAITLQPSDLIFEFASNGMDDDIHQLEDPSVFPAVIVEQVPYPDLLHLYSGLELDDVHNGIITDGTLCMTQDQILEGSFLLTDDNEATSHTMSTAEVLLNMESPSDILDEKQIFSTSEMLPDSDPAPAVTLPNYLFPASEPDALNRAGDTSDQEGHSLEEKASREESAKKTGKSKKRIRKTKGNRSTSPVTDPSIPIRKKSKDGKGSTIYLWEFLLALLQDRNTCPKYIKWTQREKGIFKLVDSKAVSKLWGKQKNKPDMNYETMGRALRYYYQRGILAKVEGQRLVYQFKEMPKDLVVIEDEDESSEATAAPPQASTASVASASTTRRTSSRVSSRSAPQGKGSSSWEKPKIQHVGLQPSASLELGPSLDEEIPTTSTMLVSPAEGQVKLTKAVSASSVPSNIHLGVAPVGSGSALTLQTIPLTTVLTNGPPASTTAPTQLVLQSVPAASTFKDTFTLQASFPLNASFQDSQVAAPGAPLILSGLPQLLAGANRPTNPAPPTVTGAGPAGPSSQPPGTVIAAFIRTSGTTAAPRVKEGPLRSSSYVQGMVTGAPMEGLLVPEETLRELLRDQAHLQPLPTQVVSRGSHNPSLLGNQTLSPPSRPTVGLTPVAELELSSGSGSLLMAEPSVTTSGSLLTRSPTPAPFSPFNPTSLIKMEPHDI
# Chain of ETV1 (P50549 whole entry): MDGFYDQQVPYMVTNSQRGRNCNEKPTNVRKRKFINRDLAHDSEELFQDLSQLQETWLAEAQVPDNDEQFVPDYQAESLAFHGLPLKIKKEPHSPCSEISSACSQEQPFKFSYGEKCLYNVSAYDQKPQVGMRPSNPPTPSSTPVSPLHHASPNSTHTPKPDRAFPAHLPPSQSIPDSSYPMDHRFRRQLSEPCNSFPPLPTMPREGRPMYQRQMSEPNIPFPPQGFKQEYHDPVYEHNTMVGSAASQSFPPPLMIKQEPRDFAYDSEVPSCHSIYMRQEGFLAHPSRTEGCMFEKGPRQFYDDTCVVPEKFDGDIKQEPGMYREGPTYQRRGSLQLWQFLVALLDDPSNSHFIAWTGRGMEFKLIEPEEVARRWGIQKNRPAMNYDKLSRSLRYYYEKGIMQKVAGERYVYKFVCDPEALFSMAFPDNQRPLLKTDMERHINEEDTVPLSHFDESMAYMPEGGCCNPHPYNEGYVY
# Chain of HSF1 (Q00613 whole entry): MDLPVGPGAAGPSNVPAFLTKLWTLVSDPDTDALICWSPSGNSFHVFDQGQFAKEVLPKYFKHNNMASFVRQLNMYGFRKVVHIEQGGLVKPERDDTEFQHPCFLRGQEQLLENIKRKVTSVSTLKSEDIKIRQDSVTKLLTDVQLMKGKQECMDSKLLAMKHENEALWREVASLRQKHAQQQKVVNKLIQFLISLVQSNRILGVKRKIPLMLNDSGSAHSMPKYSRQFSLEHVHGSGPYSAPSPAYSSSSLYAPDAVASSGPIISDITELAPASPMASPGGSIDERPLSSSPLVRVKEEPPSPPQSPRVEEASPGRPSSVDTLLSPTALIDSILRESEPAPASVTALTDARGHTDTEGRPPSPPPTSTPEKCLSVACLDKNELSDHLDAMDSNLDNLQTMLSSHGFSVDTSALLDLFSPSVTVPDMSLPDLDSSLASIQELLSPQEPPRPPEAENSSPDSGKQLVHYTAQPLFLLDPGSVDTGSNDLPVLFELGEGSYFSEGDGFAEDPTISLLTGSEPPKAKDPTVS
sequence,measurement,setting,value
TGATCC,binding signal,[1],"1.29 fold enrichment (6-mer frequency, TF over GST control)"
same,binding signal,[2],"1.3 fold enrichment (6-mer frequency, TF over GST control)"
same,binding signal,[3],"1.65 fold enrichment (6-mer frequency, TF over GST control)"
same,binding signal,[4],"1.32 fold enrichment (6-mer frequency, TF over GST control)"
same,binding signal,[5],"1.28 fold enrichment (6-mer frequency, TF over GST control)"
same,binding signal,[6],"1.26 fold enrichment (6-mer frequency, TF over GST control)"
same,binding signal,[7],"1.09 fold enrichment (6-mer frequency, TF over GST control)"
same,binding signal,[8],"1.1 fold enrichment (6-mer frequency, TF over GST control)"
same,binding signal,[9],"2.2 fold enrichment (6-mer frequency, TF over GST control)"
same,binding signal,[10],"1.27 fold enrichment (6-mer frequency, TF over GST control)"
same,binding signal,[11],"1.23 fold enrichment (6-mer frequency, TF over GST control)"
same,binding signal,[12],"1.28 fold enrichment (6-mer frequency, TF over GST control)"
same,binding signal,[13],"1.25 fold enrichment (6-mer frequency, TF over GST control)"
same,binding signal,[14],"1.63 fold enrichment (6-mer frequency, TF over GST control)"
same,binding signal,[15],"1.12 fold enrichment (6-mer frequency, TF over GST control)"
same,binding signal,[16],"1.35 fold enrichment (6-mer frequency, TF over GST control)"
same,binding signal,[17],"1.24 fold enrichment (6-mer frequency, TF over GST control)"
same,binding signal,[18],"1.26 fold enrichment (6-mer frequency, TF over GST control)"
